The values that follow come from article PMC7819943, “Rice protein-binding microarrays: a tool to detect cis-acting elements near promoter regions in rice”.

Over roughly 39,000 sequences, “fluorescence intensity (a.u.)” has its median near 4,300; the highest 2% begin near 39,000. Only a selection was taken, and the highest values are over-represented in it overall.

For the experiment, the target named is T1, OsSMF1 (Oryza sativa, UniProt Q6ZLB0 1-436).
T1 sequence: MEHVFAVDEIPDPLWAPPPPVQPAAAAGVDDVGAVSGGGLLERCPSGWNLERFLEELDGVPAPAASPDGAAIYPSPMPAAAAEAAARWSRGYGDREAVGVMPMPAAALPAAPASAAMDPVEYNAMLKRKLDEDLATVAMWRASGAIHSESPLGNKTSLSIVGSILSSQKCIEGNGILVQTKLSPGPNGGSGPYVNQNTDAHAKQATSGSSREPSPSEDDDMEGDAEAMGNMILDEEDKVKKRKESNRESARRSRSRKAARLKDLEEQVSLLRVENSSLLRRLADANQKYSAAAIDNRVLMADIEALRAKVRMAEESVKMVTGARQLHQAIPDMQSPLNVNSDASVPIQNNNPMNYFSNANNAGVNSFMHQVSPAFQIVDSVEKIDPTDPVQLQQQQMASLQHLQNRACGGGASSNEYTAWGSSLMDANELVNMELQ
The experiment is described as follows: protein-binding microarray (RPBM); PBS, 2% BSA, 51.3 ng/ul salmon testes DNA, 50 uM zinc acetate, 200 nM TF, 25 C, 1 h; high values mean tight binding. As to conditions: protein: recombinant; tags: N-terminal polyhistidine and DsRed monomer fusion (pET32a); chain copies: 2; label: CyDye5-dUTP incorporated in the synthesized complementary strand; 3' TTTTT single-stranded linker to array surface; dsDNA, one strand shown. The procedure, abridged: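 Binding signal is defined as the fluorescence intensity of each feature in arbitrary units, read on an Axon 4000B scanner. Transcription factors with N-terminal polyhistidine and DsRed fusions came from E. coli BL21-CodonPlus and were purified on Ni–NTA. They were incubated at 200 nM for 1 h at 25 °C on a custom Agilent array that had been made double-stranded with Cy5-dUTP, with 50 µM zinc acetate present, and the array was washed.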
In the case of “TGATGCTACAATAAACATTTACTAATGACGGATTAATTAGCGGAGTCACCTAGTGCAG”, the binding signal is 3430 fluorescence intensity (a.u.).
The value for “TAAACACAATTCTCCCTAATTATTATTTCTGGATGATGAGCGGAGTCACCTAGTGCAG” was 41400 fluorescence intensity (a.u.); that for “CTTAATTAATTATACACACAAACATTCCCTCCAATGCATGCGGAGTCACCTAGTGCAG” was 3760 fluorescence intensity (a.u.).
Regarding “AATGTTTGTAGCACGGGAGGCATACCACATACATACATTGCGGAGTCACCTAGTGCAG”, the binding signal is 3640 fluorescence intensity (a.u.).
The value for “CTCGATCACACACGGTGTCACAGTCACAGGTGCATTGACGCGGAGTCACCTAGTGCAG” was 7140 fluorescence intensity (a.u.); that for “CTCTCCCAGCGGTAATGGAGGGCGGTTTTGCTGACGTGGCCGGAGTCACCTAGTGCAG” was 58300 fluorescence intensity (a.u.).
The value for “ACTCCCTCGACGGTTTTGGAGGGCGATTTTGCTGACGTGGCGGAGTCACCTAGTGCAG” was 47600 fluorescence intensity (a.u.).
The value for “GATGACGACGGCGATGACGGCGGGGCGGTTTGGAGCGGGGCGGAGTCACCTAGTGCAG” was 4720 fluorescence intensity (a.u.).
As for “TAGAGAGCGGTTTTGCTGACGTGGCGTATACGTGACGGTACGGAGTCACCTAGTGCAG”, the binding signal was 33100 fluorescence intensity (a.u.).
For the sequence “TGGAGGCGACGTGGCGGTCGTTGACTCGTTGTGTGCTCGACGGAGTCACCTAGTGCAG”, the binding signal was 7090 fluorescence intensity (a.u.).
Next, “GTTTTGGAGGGCGGTTTTGCTGACGTGGCGCTGACATGGCCGGAGTCACCTAGTGCAG”: 32800 fluorescence intensity (a.u.).
The value for “GAGAGGGGTGCGCAGTGTGTTGTGGTGGTGCACATGACGGCGGAGTCACCTAGTGCAG” was 3510 fluorescence intensity (a.u.); that for “CCGGAAAATCTATCTGTGCTTATAAATAGCCATTATCCAACGGAGTCACCTAGTGCAG” was 57400 fluorescence intensity (a.u.); that for “GCGTGTGCATCTGCCATGTAATCCAAAATATAGCCATGAACGGAGTCACCTAGTGCAG” was 3660 fluorescence intensity (a.u.).
Next, “AGATAATCCATAATAATAATTAGCTTAATAATCTAAATCACGGAGTCACCTAGTGCAG”: 27300 fluorescence intensity (a.u.); “TCGCAACAACAAGAATGATGATGGCATGACGAAAATGCTACGGAGTCACCTAGTGCAG”: 3570 fluorescence intensity (a.u.).
Consider “TGTCCCCGCGCATCCGCGGACGTGGCTGGGCAACTGCTCGCGGAGTCACCTAGTGCAG”, for which the binding signal is 8030 fluorescence intensity (a.u.).
As to “CTCGTGGGGACGACGCTGGTGTCCGTGTACTGCAAGTGCGCGGAGTCACCTAGTGCAG”, the binding signal was 4060 fluorescence intensity (a.u.).
Next, “TACTGCATGCGCAAAGAGTTAATCCGTGGGGCTCGTGGGACGGAGTCACCTAGTGCAG”: 45300 fluorescence intensity (a.u.).
The value for “AGGGTTATAATTAGATGGGTAGTGGAGGTAGGTAAGAAAACGGAGTCACCTAGTGCAG” was 4130 fluorescence intensity (a.u.); that for “CACCCGCACCCGCCCGCACGGCCGCGCCCGCGTCACCACCCGGAGTCACCTAGTGCAG” was 6150 fluorescence intensity (a.u.).
Regarding “TGTATTTTCTGACGTTGGTAGCACGGTAGCACCCGATATTCGGAGTCACCTAGTGCAG”, the binding signal was 4250 fluorescence intensity (a.u.).
In the case of “GGGTTGTGGTTGTTGTACGTTGTTGTTGACGGCGATGGTTCGGAGTCACCTAGTGCAG”, the binding signal is 3460 fluorescence intensity (a.u.).
The value for “TGTGTTCCCTTTCGGTACGTTGTATTTCGACCCTGACGTTCGGAGTCACCTAGTGCAG” was 42700 fluorescence intensity (a.u.); that for “GCTGGTAAAGCGGTGCGCCGGTGCCGCCACGTCCTCGCACCGGAGTCACCTAGTGCAG” was 15100 fluorescence intensity (a.u.).
On to “CTAGAATGAGTGTTATGGCAGAGTGGTAGATGCTTGAAAACGGAGTCACCTAGTGCAG”, for which the binding signal was 29600 fluorescence intensity (a.u.).
Next, “CCACGCGGACACTGACACGTCATCATCGTGTTCGTTTCCTCGGAGTCACCTAGTGCAG”: 39300 fluorescence intensity (a.u.); “TTTCCCCGGTGGATCGTGTTCGGACACGTCGCGGCCCCTCCGGAGTCACCTAGTGCAG”: 6200 fluorescence intensity (a.u.); “CATCACGCTGACGTGTCCTTTCGTTTGGACACGGACATCTCGGAGTCACCTAGTGCAG”: 15000 fluorescence intensity (a.u.).
“AATGGGGCTATAGGTAATTATGCTTAGAAGTCCGGTTCATCGGAGTCACCTAGTGCAG”: the binding signal is 5130 fluorescence intensity (a.u.).
In the case of “GTTGGGGCGCCTCTGGGGCTGTCCACGTCGGATAGCTACACGGAGTCACCTAGTGCAG”, the binding signal was 20700 fluorescence intensity (a.u.).
In the case of “CAATCCGTTGATCGGGGTCGTAGTCCATCGACAGAAATTACGGAGTCACCTAGTGCAG”, the binding signal was 41800 fluorescence intensity (a.u.).
The value for “AATCCGAGTAGTCATTGTCGTTTCCATGCAGAATTATGGTCGGAGTCACCTAGTGCAG” was 4030 fluorescence intensity (a.u.); that for “GAATCCATCGACACGTTTCTTTCGTCAGAACAGTGTCCGTCGGAGTCACCTAGTGCAG” was 3420 fluorescence intensity (a.u.).
Next, “CGCGTCCGCAGTGTCCCACTCCCGCCACTCCTTCCACCCCCGGAGTCACCTAGTGCAG”: 3780 fluorescence intensity (a.u.).
Regarding “CTCTCTCTCGGCTTCCACTCCCGTCTCCTCGTCTCCTCGCCGGAGTCACCTAGTGCAG”, the binding signal was 4090 fluorescence intensity (a.u.).
On to “ATTGACGCGCCTCGGTATTACCTCACTAGCTGCGTCATTGCGGAGTCACCTAGTGCAG”, for which the binding signal was 6460 fluorescence intensity (a.u.).
The value for “ATATTGTCACGTGTCACATGTTAGTTTGTTCAGGAACGGACGGAGTCACCTAGTGCAG” was 5880 fluorescence intensity (a.u.); that for “TCCATTAAGCCTCCGTTTAGTAAAGATAAAGATTGGTCAACGGAGTCACCTAGTGCAG” was 44200 fluorescence intensity (a.u.); that for “TTATTAAGCCTAATTAATCCATCATTAGTAAATATTTACTCGGAGTCACCTAGTGCAG” was 3780 fluorescence intensity (a.u.).
For the sequence “ATGTTTAATCAACCTCTAAATCAATAAGATTAGTCATGTACGGAGTCACCTAGTGCAG”, the binding signal was 3950 fluorescence intensity (a.u.).
As to “ACTTTCTTGAATTTAATGCGTGACTCTCCATTCGTCCACACGGAGTCACCTAGTGCAG”, the binding signal was 3620 fluorescence intensity (a.u.).
